Data published in PubChem BioAssay.
For some assays here: Potency and affinity values are given separately. This is one part of the list. Active and inactive are the calls of the source.

Assays:
[1] = target: Inward rectifier potassium channel 2 (Mus musculus) (UniProt P35561); experiment: inhibition of Kir2.1 inward rectifier potassium flux – cell-based, FluxOR thallium flux, duplicate, confirmation (AID 2032;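 active means Primary-screen hit whose thallium flux fell at least 3 control SD below untreated wells in both duplicates, with normal baseline fluorescence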); conditions: Kir2.1-expressing cells, FluxOR thallium flux fluorescence, at 10 µM; stronger effect = lower value
Inward rectifier potassium channel 2 (Mus musculus), sequence (P35561 whole entry, looked up): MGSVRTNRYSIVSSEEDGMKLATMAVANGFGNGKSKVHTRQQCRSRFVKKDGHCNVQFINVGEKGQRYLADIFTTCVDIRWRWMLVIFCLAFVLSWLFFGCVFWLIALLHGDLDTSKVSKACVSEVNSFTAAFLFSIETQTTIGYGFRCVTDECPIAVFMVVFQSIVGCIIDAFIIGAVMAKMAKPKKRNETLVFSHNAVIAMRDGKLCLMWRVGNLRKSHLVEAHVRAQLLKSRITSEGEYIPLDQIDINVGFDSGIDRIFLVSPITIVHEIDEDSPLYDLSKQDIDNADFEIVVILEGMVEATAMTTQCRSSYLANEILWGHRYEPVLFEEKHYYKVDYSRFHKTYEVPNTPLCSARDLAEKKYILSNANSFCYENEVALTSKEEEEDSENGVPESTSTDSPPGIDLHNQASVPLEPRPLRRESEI

[2] = parental HEK293 cell activity, no Kir2.1 – FluxOR thallium flux, duplicate, single concentration, counter-screen for Kir2.1 inhibitor project, confirmation (AID 2105;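 active means dye signal at least 3 control SD above or below untreated wells in both duplicates, raw fluorescence within 3, either direction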;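 on FluxOR signal as % of negative control (100 = no effect): percent is based on the flux ratio of peak minus minimum fluorescence over baseline F0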); conditions: parental HEK293 cells, FluxOR thallium flux fluorescence, at 10 µM; 0% = unstimulated blank wells
[3] = target: Voltage-gated inwardly rectifying potassium channel KCNH2 (Homo sapiens) (UniProt Q12809); experiment: hERG block by Kir2.1 inhibitor candidates – cell-based, thallium flux, counter-screen for Kir2.1 inhibitor project (AID 2236); conditions: hERG-expressing cells, at 10 µM; stronger effect = higher value;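 further: host cells are CHO cells stably expressing hERG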
Voltage-gated inwardly rectifying potassium channel KCNH2 (Homo sapiens), sequence (Q12809 whole entry, looked up): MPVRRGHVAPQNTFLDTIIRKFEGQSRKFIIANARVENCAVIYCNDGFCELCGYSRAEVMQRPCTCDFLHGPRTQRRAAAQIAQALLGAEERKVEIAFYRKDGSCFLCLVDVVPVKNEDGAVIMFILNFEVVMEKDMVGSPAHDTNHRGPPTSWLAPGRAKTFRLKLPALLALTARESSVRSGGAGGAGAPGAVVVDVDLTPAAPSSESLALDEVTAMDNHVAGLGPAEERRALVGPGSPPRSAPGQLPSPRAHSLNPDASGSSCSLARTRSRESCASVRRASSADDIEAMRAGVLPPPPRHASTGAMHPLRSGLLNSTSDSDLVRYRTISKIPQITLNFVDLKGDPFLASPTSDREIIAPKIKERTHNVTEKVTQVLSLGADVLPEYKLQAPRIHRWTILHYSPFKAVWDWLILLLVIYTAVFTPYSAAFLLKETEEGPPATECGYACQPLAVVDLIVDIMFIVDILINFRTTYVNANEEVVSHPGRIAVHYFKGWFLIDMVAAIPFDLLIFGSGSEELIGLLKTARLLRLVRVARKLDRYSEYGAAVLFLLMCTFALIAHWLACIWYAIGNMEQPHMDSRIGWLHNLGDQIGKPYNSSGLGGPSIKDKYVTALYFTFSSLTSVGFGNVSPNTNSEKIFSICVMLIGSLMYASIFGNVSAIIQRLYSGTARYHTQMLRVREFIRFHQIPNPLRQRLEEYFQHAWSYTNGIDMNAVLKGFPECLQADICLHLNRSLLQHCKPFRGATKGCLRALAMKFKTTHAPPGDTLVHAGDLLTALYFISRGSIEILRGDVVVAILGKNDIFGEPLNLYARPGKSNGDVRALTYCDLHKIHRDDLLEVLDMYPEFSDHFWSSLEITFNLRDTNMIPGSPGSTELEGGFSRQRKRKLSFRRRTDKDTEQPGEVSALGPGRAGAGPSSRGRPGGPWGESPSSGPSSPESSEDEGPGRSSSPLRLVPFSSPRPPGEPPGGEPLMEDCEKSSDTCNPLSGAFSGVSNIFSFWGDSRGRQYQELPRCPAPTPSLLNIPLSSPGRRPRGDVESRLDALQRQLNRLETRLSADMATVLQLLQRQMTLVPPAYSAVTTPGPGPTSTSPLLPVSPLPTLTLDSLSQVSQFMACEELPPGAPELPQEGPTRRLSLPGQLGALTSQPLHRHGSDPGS

[4] = target: Potassium channel subfamily K member 9 (Homo sapiens) (UniProt Q9NPC2); experiment: human KCNK9 potassium channel blockers – cell-based, selectivity assay for Kir2.1 inhibitor project (AID 2329); conditions: KCNK9-expressing cells, ion flux inhibition, at 10 µM; stronger effect = higher value
[5] = target: Inward rectifier potassium channel 2 (Mus musculus) (UniProt P35561); experiment: Kir2.1 potassium current inhibition – cell-based, secondary, automated electrophysiology, Kir2.1 inhibitor project (AID 463252); conditions: Kir2.1 cells, automated patch-clamp current inhibition, at 25 µM; stronger effect = higher value
[6] = parental CHO-K1 cell activation, no KCNQ2 – FluxOR thallium flux, duplicate, counter-screen for KCNQ2 potentiator project, confirmation (AID 2282;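 active means signal rise of at least 3 SD above the untreated control mean, in both duplicate wells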;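 further: counter screen of KCNQ2 potentiator hits so any rise reflects channel-independent effects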); conditions: parental CHO-K1 cells, FluxOR thallium flux fluorescence; at 10 µM; stronger effect = higher value; zero = vehicle mean+3SD, 100% = vehicle-minus-blank window
[7] = target: Potassium voltage-gated channel subfamily KQT member 1 (Homo sapiens) (UniProt P51787); experiment: KCNQ1 activation in stable CHO cells – cell-based, FluxOR thallium flux, selectivity assay for KCNQ2 potentiator project, confirmation (AID 2283;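 active means fluorescence ratio rise of at least 3 SD of vehicle wells above their mean, in both replicate wells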;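 further: 0% = vehicle mean plus 3 SD and 100% = vehicle minus unstimulated blank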); conditions: FluxOR thallium flux fluorescence, at 10 µM, stronger effect = higher value, beyond 3SD, as % of vehicle-control signal
Potassium voltage-gated channel subfamily KQT member 1 (Homo sapiens), sequence (P51787 whole entry, looked up): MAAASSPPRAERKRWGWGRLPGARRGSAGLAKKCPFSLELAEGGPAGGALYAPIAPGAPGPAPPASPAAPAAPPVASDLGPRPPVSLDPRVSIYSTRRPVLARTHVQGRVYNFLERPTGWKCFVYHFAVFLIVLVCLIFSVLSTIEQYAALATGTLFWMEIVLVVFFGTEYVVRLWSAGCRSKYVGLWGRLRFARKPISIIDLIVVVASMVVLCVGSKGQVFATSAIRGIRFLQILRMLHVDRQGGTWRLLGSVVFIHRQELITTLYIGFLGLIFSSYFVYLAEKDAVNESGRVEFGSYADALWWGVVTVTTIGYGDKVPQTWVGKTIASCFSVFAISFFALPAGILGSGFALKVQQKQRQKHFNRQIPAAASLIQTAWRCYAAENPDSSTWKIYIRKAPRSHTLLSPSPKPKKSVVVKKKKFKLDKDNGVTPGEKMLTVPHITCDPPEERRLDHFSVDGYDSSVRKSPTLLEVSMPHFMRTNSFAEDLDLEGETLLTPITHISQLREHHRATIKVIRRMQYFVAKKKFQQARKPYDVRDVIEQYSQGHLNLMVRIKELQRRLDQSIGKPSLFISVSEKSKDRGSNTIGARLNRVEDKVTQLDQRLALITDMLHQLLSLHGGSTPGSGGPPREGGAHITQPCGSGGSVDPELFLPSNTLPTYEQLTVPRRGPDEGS

[8] = target: Potassium voltage-gated channel subfamily KQT member 2 (Rattus norvegicus) (UniProt O88943); experiment: KCNQ2 potassium channel activity enhancers – cell-based, CHO, FluxOR thallium flux, duplicate, confirmation (AID 2287;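 active means fluorescence ratio rising 3 SD or more over the vehicle control mean in both replicates, plus primary screen hit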;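 further: peak minus minimum thallium fluorescence divided by baseline after K/Tl stimulus; 0% = vehicle mean plus 3 SD and 100% = vehicle minus unstimulated blank difference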); conditions: CHO-KCNQ2 cells, FluxOR thallium flux fluorescence; at 10 µM; stronger effect = higher value
[9] = target: Inward rectifier potassium channel 2 (Mus musculus) (UniProt P35561); experiment: PubChem AID 2345; conditions: HEK293 Kir2.1, FluxOR thallium flux fluorescence; at 10 µM; stronger effect = higher value;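 further: 0% = vehicle mean plus 3 SD and 100% = vehicle minus no-stimulus blank window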
[10] = test system: TRPC4 beta (transient receptor potential cation channel C4), mouse; experiment: TRPC4 cation channel opening, retest – cell-based, Fluo4 calcium, HEK293 TRPC4beta/mu-opioid, duplicates, 10 µM, confirmation (AID 2426;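 active means fluorescence ratio normalized to control raised more than 50% in primary screen plus both repeat runs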); conditions: Fluo4 calcium fluorescence, at 10 µM; stronger effect = higher value
[11] = test system: transient receptor potential cation channel C4 beta (TRPC4), mouse; experiment: TRPC4 cation channel opening, second retest – cell-based, second round, Fluo4, HEK293 TRPC4beta/mu-opioid, 1 µM, confirmation (AID 2461;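 active means primary screen active and over 50% activation in each of two duplicate runs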); conditions: Fluo4 calcium fluorescence, at 1 µM; stronger effect = higher value
[12] = test system: TRPC4 (transient receptor potential cation channel C4 beta), mouse; experiment: potentiation of DAMGO EC20 TRPC4 response – cell-based, second round, Fluo-4, HEK293 TRPC4beta/mu-opioid, 1 µM, confirmation (AID 2554;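 active means primary screen hit whose fluorescence ratio, in both repeats, exceeds the weak agonist control mean by 3 SD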); conditions: DAMGO EC20, Fluo-4 calcium flux, at 1 µM; stronger effect = higher value
[13] = test system: TRPC4 beta (transient receptor potential cation channel C4), mouse; experiment: potentiation of DAMGO EC20 TRPC4 response – cell-based, Fluo-4, HEK293 TRPC4beta/mu-opioid, confirmation (AID 2555;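 active means primary screen hit whose calcium fluorescence ratio, in both repeats, exceeds the weak agonist control mean by 3 SD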); conditions: DAMGO EC20, Fluo-4 calcium flux, at 10 µM; stronger effect = higher value
[14] = target: Potassium voltage-gated channel subfamily KQT member 2 (Rattus norvegicus) (UniProt O88943); experiment: W236L mutant KCNQ2 current enhancers – cell-based, rat KCNQ2 W236L, CHO, automated patch clamp, mechanism study for KCNQ2 potentiator project (AID 2558;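 active means current increase at least 3 SD of the untreated controls above them in both duplicate recordings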); conditions: at 25 µM
[15] = target: Short transient receptor potential channel 4 (Mus musculus) (UniProt Q9QUQ5); experiment: blockers of DAMGO-evoked TRPC4 calcium flux – cell-based, Fluo4, HEK293 TRPC4beta/mu-opioid, confirmation (AID 2636;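 active means calcium signal cut by more than 3 SD below the full-agonist control yet still positive, in both repeats and the earlier primary screen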); conditions: at 10 µM; stronger effect = higher value
Short transient receptor potential channel 4 (Mus musculus), sequence (Q9QUQ5 whole entry, looked up): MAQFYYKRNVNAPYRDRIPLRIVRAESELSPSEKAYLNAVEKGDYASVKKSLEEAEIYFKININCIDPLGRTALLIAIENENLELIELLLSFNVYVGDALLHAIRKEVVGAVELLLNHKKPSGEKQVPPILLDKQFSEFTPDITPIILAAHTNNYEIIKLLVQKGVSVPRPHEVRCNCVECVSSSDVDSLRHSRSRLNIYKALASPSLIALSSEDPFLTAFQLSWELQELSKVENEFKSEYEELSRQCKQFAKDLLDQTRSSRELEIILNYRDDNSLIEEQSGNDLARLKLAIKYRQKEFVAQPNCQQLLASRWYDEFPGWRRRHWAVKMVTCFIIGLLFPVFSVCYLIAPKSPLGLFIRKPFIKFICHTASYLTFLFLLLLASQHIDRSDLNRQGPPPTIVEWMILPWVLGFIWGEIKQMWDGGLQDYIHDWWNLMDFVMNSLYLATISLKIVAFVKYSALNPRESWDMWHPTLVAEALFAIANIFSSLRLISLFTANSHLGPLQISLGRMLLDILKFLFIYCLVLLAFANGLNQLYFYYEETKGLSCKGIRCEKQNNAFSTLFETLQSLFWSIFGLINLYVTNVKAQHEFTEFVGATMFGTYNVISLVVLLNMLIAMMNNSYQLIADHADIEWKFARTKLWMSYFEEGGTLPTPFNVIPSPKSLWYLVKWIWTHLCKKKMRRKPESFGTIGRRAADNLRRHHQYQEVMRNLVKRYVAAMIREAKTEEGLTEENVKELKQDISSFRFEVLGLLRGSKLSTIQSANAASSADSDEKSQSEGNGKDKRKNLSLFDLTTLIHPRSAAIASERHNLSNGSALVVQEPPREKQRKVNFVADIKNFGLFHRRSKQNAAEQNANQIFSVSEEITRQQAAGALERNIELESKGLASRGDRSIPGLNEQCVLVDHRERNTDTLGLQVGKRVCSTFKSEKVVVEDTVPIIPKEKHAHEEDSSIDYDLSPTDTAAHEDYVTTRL

[16] = target: Short transient receptor potential channel 4 (Mus musculus) (UniProt Q9QUQ5); experiment: blockers of DAMGO-evoked TRPC4 calcium flux – cell-based, second round, Fluo4, HEK293 TRPC4beta/mu-opioid, 1 µM, confirmation (AID 2637;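 active means calcium signal ratio cut to more than 3 SD under the fully stimulated control mean yet still positive, in both repeats and the primary screen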;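 further: percent of integrated ratio relative to wells lacking test compound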); conditions: at 1 µM; stronger effect = higher value
[17] = target: Short transient receptor potential channel 4 (Mus musculus) (UniProt Q9QUQ5); experiment: calcium entry via TRPC4 opening agents – cell-based, HEK293 TRPC4/mu-opioid, Fluo-4 calcium, dose response (AID 434937;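 active means primary screen activator hit with a dose response curve and TRPC4 channel activation at any tested dose; inactive means no activation, no dose response, or not a primary hit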)
[18] = target: Short transient receptor potential channel 4 (Mus musculus) (UniProt Q9QUQ5); experiment: potentiation of DAMGO-evoked TRPC4 calcium signal – cell-based, HEK293 TRPC4/mu-opioid, Fluo-4 calcium, EC20 DAMGO, dose response (AID 434941;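 active means earlier screen potentiator hit that boosts the TRPC4 ion channel at some dose, with a dose response; inactive means no potentiation, no dose response, or not a prior hit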;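 further: calcium entry triggered by an EC20 dose of DAMGO at the co-expressed mu-opioid receptor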)
[19] = target: Short transient receptor potential channel 6 (Mus musculus) (UniProt Q61143); experiment: TRPC6 blockade by TRPC4 inhibitor hits – cell-based, HEK293, membrane potential dye, duplicate, selectivity assay for TRPC4 inhibitor project, confirmation (AID 434948;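 active means active in primary screen and both duplicates, each dropping signal beyond three positive-control SD with fluorescence still positive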); conditions: HEK293 TRPC6, membrane potential dye fluorescence, at 10 µM, stimulated with maximal-effect acetylcholine; stronger effect = higher value
Short transient receptor potential channel 6 (Mus musculus), sequence (Q61143 whole entry, looked up): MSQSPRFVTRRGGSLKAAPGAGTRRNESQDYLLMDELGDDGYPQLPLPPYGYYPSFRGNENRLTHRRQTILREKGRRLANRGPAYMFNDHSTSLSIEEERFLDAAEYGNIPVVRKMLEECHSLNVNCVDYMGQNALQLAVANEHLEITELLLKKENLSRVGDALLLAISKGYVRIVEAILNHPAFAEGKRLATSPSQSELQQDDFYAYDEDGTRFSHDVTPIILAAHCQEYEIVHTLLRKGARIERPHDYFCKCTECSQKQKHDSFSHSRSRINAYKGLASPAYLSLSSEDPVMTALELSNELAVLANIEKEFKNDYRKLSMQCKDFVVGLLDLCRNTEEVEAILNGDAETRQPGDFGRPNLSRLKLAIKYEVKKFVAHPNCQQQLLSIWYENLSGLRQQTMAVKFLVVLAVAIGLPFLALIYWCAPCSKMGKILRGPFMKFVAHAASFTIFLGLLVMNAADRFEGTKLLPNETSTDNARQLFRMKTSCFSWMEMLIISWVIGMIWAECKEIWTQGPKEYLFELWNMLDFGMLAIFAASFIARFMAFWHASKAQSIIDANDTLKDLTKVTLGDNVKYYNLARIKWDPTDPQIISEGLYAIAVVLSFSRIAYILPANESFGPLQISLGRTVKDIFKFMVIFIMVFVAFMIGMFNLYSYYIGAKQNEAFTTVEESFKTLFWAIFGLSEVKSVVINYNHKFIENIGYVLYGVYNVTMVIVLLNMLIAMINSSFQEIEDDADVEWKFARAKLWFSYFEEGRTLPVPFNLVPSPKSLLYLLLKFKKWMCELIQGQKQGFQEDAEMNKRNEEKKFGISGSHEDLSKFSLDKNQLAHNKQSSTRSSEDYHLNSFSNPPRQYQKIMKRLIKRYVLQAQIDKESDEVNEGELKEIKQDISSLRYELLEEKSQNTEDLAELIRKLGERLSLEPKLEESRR

[20] = target: Short transient receptor potential channel 6 (Mus musculus) (UniProt Q61143); experiment: TRPC6 opening by TRPC4 activator hits – cell-based, HEK293, membrane potential dye, duplicate, selectivity assay for TRPC4 activator project, confirmation (AID 434950;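 active means membrane potential signal rise above negative control mean plus 3 SD in both duplicates, also active in the earlier TRPC4 screen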); conditions: HEK293 TRPC6, membrane potential fluorescence, at 10 µM; activation: stronger effect = higher value; outcome: activation
[21] = target: Short transient receptor potential channel 6 (Mus musculus) (UniProt Q61143); experiment: positive modulators of mouse TRPC6 channel – HEK293 cells, membrane potential dye, duplicate, selectivity assay for TRPC4 potentiator project, confirmation (AID 434952;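 active means compound raising the membrane signal above positive-control mean plus 3 SD in both repeats, and a primary screen hit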); conditions: HEK293 TRPC6, membrane potential dye fluorescence, at 10 µM, maximal acetylcholine added after compound; stronger effect = higher value
[22] = target: Short transient receptor potential channel 4 (Mus musculus) (UniProt Q9QUQ5); experiment: calcium flux activators in TRPC4/5HT1a cells, counter-screen for TRPC4 activator project, cell-based, second counter screen, HEK293 TRPC4/5HT1a, Fluo-4 (AID 434977;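 active means calcium signal rise above buffer-control mean plus 5 SD in both duplicates, and also a hit in the primary screen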); conditions: Fluo-4 calcium flux, at 10 µM; stronger effect = higher value
[23] = serotonin-gated TRPC4 signal block – cell-based, second counter screen, HEK293 TRPC4/5HT1a, Fluo-4, counter-screen for TRPC4 inhibitor project, confirmation (AID 434978;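 active means primary screen active whose calcium signal fell more than 3 SD beyond the full-serotonin control mean in both duplicate plates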); conditions: Fluo-4 calcium flux, at 10 µM, serotonin added to trigger calcium flux; stronger effect = higher value
[24] = test system: TRPC4 (mouse), co-expressed with 5HT1a in HEK293; experiment: enhancement of serotonin-evoked TRPC4 response – cell-based, second counter screen, HEK293 TRPC4/5HT1a, Fluo-4, counter-screen for TRPC4 potentiator project, confirmation (AID 434979;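 active means signal rise over 3 SD above mean of control wells given weak agonist, in both repeats and first screen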); conditions: Fluo-4 calcium flux, at 10 µM, serotonin added at its EC20 dose; stronger effect = higher value
[25] = nonspecific calcium rise without TRPC4 – cell-based, HEK293 mu-opioid receptor line, counter-screen for TRPC4 activator project, confirmation (AID 449723;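 active means hit in primary screen, with calcium signal over 5 SD above buffer well mean in both duplicates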;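 further: counter screen cells carry the mu-opioid receptor alone and lack TRPC4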); conditions: HEK293 mu-opioid cells, Fluo-4 calcium fluorescence, at 10 µM; stronger effect = higher value
[26] = nonspecific potentiation of DAMGO calcium response – cell-based, HEK293 mu-opioid receptor line, counter-screen for TRPC4 allosteric potentiator project, confirmation (AID 449724;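 active means calcium signal rise more than 3 SD above the low-dose agonist control mean, in both duplicate plates and the primary screen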); conditions: HEK293 mu-opioid receptor cells, Fluo-4 calcium flux, at 10 µM, compound added before EC20 DAMGO stimulus; stronger effect = higher value
[27] = nonspecific voltage dye response without TRPC6 – cell-based, parental HEK293, counter-screen for TRPC6 modulator project, confirmation (AID 488924;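 active means membrane potential signal moves up or down beyond 5 SD from buffer-only wells, on both duplicate plates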); conditions: parental HEK293, membrane potential dye fluorescence; at 10 µM
[28] = membrane potential response modulators in host HEK293 cells – cell-based, second counter-screen, parental HEK293, membrane potential dye, counter-screen for TRPC6 modulator project, confirmation (AID 488926;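 active means membrane potential signal drops by more than 5 SD from the mean control signal, in both duplicate plates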); conditions: parental HEK293, membrane potential dye fluorescence; at 10 µM; after compound, maximal acetylcholine stimulation
[29] = test system: Transient receptor potential cation channel subfamily C member 4 (mouse); experiment: off-target membrane potential effects via mouse TRPC4 – cell-based, HEK293 TRPC4/mu-opioid, membrane potential dye, selectivity assay for TRPC6 modulator project, confirmation (AID 488927;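 active means membrane potential signal moved up or down beyond 5 SD of buffer control wells, in both duplicate plates, actives on both sides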;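 further: plate controls were assay buffer wells for no effect and DAMGO maximal-effect wells for full effect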); conditions: membrane potential fluorescence, at 10 µM
[30] = test system: TRPC4 (transient receptor potential cation channel C4), mouse; experiment: DAMGO-evoked mouse TRPC4 response blockade – cell-based, second screen, HEK293 TRPC4/mu-opioid, membrane potential dye, selectivity assay for TRPC6 modulator project, confirmation (AID 488928;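 active means drop in membrane potential signal beyond 5 SD of the control wells in both duplicate plates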;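 further: TRPC4 counter screen for TRPC6 hits run under conditions tuned for TRPC6 not TRPC4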); conditions: membrane potential dye fluorescence, at 10 µM, stimulated with maximal-effect DAMGO; stronger effect = higher value
[31] = target: Short transient receptor potential channel 6 (Mus musculus) (UniProt Q61143); experiment: blockers of TRPC6 cation channel activity – HEK293 cells, membrane potential dye, duplicate, confirmation (AID 488960;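 active means fluorescence ratio falls more than 5 SD below the full-stimulation control mean, in both duplicate runs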;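 further: integrated fluorescence ratio of peak minus minimum over baseline after agonist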); conditions: ACh-evoked depolarization, at 10 µM; stronger effect = higher value

Clc1cccc(Cl)c1OCCOCCNCc1ccccc1
inactive: outcome [2] | outcome [3] | outcome [4]
active: Tl flux remaining, % of negative control (stronger effect = lower value) [1] 33% | inhibition [5] 69.6%

CN(Cc1ccccc1)C(=O)CCc1ccccc1
inactive: outcome [1] | outcome [2]

Cc1ccc(C(=O)Nc2nnc(C3=COCCO3)o2)cc1C
active: activity increase over 3SD of controls [6] 50.1% | potentiation, less the hit threshold [8] 4.5% | inhibition [15] 66% | inhibition [16] 44% | inhibition [23] 42.2%
inactive: outcome [1] | outcome [2] | activation over 3SD threshold [7] -7.9% | activity over 3SD threshold [9] -30.3% | outcome [10] | outcome [11] | outcome [12] | outcome [13] | outcome [14] | outcome [17] | outcome [18] | outcome [19] | outcome [20] | outcome [21] | outcome [22] | outcome [24] | outcome [25] | outcome [26]

Cc1ccc(-c2nn(-c3ccccc3)cc2/C=C2\SC(=S)N(CCCCCC(=O)O)C2=O)o1
inactive: outcome [1]
active: FluxOR signal as % of negative control (100 = no effect) [2] 75%

O=C(CCCN1CCc2[nH]c3ccc(F)cc3c2C1)c1ccc(F)cc1
inactive: outcome [2] | outcome [4]
active: Tl flux remaining, % of negative control (stronger effect = lower value) [1] 46% | inhibition [3] 69% | inhibition [5] 5.5%

CN(c1ccccc1)S(=O)(=O)c1ccc(Cl)c(C(=O)OCC(=O)NCc2ccco2)c1
inactive: outcome [1] | outcome [2] | activity increase over 3SD of controls [6] -5.5% | activation over 3SD threshold [7] -28.3% | potentiation, less the hit threshold [8] -1.3% | activity over 3SD threshold [9] -38.2%

Cc1nnc(SCc2ccc(C(=O)c3ccc(Cl)cc3)o2)n1-c1ccccc1
inactive: outcome [2] | outcome [3] | outcome [4] | outcome [28] | outcome [30]
active: Tl flux remaining, % of negative control (stronger effect = lower value) [1] 66% | inhibition [5] 19% | membrane potential signal change [27] 116% | percent change from control (negative = decrease, positive = increase) [29] 23.5% | inhibition [31] 62%

O=C(Nc1cccc(-c2cscn2)c1)C1CCN(Cc2ccsc2)CC1
active: Tl flux remaining, % of negative control (stronger effect = lower value) [1] 44% | inhibition [3] 51% | inhibition [5] 7.1%
inactive: outcome [2] | outcome [4]

CCc1ccccc1NC(=O)[C@@H]1CCC(=O)N1C1OC(=O)c2c1ccc(OC)c2OC (some centres undefined)
active: activity increase over 3SD of controls [6] 82.8% | activation over 3SD threshold [7] 55%
inactive: outcome [1] | outcome [2] | potentiation, less the hit threshold [8] -19.6% | activity over 3SD threshold [9] -22%

Cc1ccccc1C(=O)NCCN=C1NS(=O)(=O)c2ccccc21
inactive: outcome [1] | outcome [2] | outcome [3] | outcome [4] | outcome [5]

CC1(C)NC(=O)N(CCCCSc2ccc(Cl)cc2)C1=O
active: Tl flux remaining, % of negative control (stronger effect = lower value) [1] 46% | inhibition [5] 40.8%
inactive: outcome [2] | outcome [3] | outcome [4]
